Values without a mark were called inactive. How the calls were made is not given here.

Chain of Pantothenate synthetase (Mycobacterium tuberculosis (strain ATCC 25618 / H37Rv)) (P9WIL5 whole entry, looked up): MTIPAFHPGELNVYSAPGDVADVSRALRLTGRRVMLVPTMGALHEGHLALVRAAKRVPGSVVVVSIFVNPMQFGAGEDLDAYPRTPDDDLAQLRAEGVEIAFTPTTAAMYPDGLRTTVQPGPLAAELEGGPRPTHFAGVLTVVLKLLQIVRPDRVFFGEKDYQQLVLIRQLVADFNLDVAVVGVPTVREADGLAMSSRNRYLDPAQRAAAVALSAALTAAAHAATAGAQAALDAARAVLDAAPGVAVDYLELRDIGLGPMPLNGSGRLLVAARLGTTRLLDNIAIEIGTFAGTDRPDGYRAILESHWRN

The assay addresses Pantothenate synthetase (Mycobacterium tuberculosis (strain ATCC 25618 / H37Rv)) (UniProt P9WIL5). The experiment in a line: Recombinant Mtb pantothenate synthetase (PanC) inhibitors, coupled enzyme, confirmatory (AID 375).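 Further: 0% = full reaction with vehicle and 100% = no enzyme background.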 The note with it: coupled enzyme assay; at 10 µM, stronger effect = higher value.
A word on the inhibition: it is the drop in the measured response relative to a control, in per cent. Regarding `Cc1ccccc1N1C(N)=NC(N)=NC1(C)C`, the inhibition was 0%.
Under `CC(C)CN(CC(C)C)c1nc(N)c(C#N)c(CC#N)c1C#N` stands 0%; under `CN(C)Cc1c(O)ccc2oc(Cc3ccccc3)cc12`, 8%.
Under `CC(=O)c1ccccc1Oc1nc(CN2CCOCC2)nc2scc(-c3cccs3)c12` stands 3%; under `Cc1cc(C(=O)N2CCCc3ccccc32)no1`, 3%; under `O=C(CN1CCCC1)Nc1ccc(NC(=O)Nc2ccccc2)cc1`, 0%.
For the molecule `N#Cc1ccc(CSc2nnc(-c3ccccn3)n2-c2ccccc2)cc1`, the inhibition is 0%.
Next, `CSC1=C(C#N)C(c2ccc(Cl)cc2)C2=C(CC(C)(C)CC2=O)N1` (centres undefined): 2%; `CC(=O)Nc1ccc(NC(=O)c2ccccc2F)cc1`: 0%; `FC(F)(F)c1cc(-c2ccco2)nc(-n2nnc3ccccc32)n1`: 0%.
Under `COC(=O)c1cc(Br)c(=O)n(-c2nccs2)c1` stands 0%; under `CN(C)S(=O)(=O)c1ccc(C(=O)N2CCC(c3nc4ccccc4o3)CC2)cc1`, 5%.
As to `CCOC(=O)CSc1nnc(CNC(=O)c2ccc(S(=O)(=O)N3CCCC3)cc2)n1C`, the inhibition was 10%.
Take `O=C(CCn1c(=O)c2ccccc2n(CC(=O)NCCC2=CCCCC2)c1=O)NCc1ccco1`: the inhibition is 4%.
For the molecule `CC(C)Cn1c(N)c(C(=O)COC(=O)c2ccc3c(c2)OCCO3)c(=O)n(C)c1=O`, the inhibition was 0%.
Under `COc1cccc(N2C(=O)N(c3ccccc3Cl)C3CS(=O)(=O)CC32)c1` (centres undefined) stands 3%.
`O=C(CSc1nc2c(sc3ccccc32)c(=O)n1Cc1ccco1)NCC1CCCO1` (centres undefined): the inhibition was 2%.
Under `O=C(CC(=O)c1cc(Cl)ccc1O)c1ccccc1` stands 0%; under `O=C(NCC1COc2ccccc2O1)c1ccccc1` (centres undefined), 2%; under `Cc1ccccc1NC(=O)C1CCCN(S(=O)(=O)c2cccc3cccnc23)C1` (centres undefined), 0%.
Next, `CCC(Sc1nc2n[nH]c(C)c2c(=N)n1-c1cc(Cl)ccc1C)C(=O)N1CCOCC1` (centres undefined): 0%; `Cc1cccc2cc(CN(Cc3nnnn3Cc3ccccc3)C3CCCC3)c(=O)[nH]c12`: 0%.
For the molecule `CC(CN1CCCCC1)OC(=O)c1ccc2c(c1)OCO2` (centres undefined), the inhibition was 0%.
Consider `Cc1ccc(C)c(S(=O)(=O)NCc2cccnc2)c1`, for which the inhibition is 7%.
In the case of `CC1CCN(C(=O)CSc2nnc(-c3cccnc3)n2C2CCCCC2)CC1`, the inhibition was 0%.
`O=C(c1ccco1)N1CCN(S(=O)(=O)c2ccc(C3CCCCC3)cc2)CC1`: the inhibition is 3%.
Next, `Cc1cc2cc(CCNC(=O)CC(C)C)c(=O)[nH]c2cc1C`: 9%.
With `COc1ccc(CCN(C)CCCC(C#N)(c2cc(OC)c(OC)c(OC)c2)C(C)C)cc1OC` (centres undefined), the inhibition is 0%.
On to `CCS(=O)(=O)N1CCC(C(=O)NCc2cccs2)CC1`, for which the inhibition was 2%.
Next, `O=C1CCC(c2ccccc2)N1C(=O)c1cccnc1` (centres undefined): 0%.
On to `Cc1cc(C)n2c(SCC(=O)Nc3cc(C)on3)nnc2n1`, for which the inhibition is 17%.
Consider `COc1ccccc1C1c2c(oc3ccc(Cl)cc3c2=O)C(=O)N1c1cc(C)on1` (centres undefined), for which the inhibition is 0%.
For `C=CCOC(=O)COc1ccc2c(C)c(C)c(=O)oc2c1C`, the inhibition was 0%.
For `CCOC(=O)c1ccc(N2C(=O)CC(N3CCN(C/C=C/c4ccccc4)CC3)C2=O)cc1` (centres undefined), the inhibition was 2%.
Regarding `CC1CCN(CCn2c(=S)[nH]c3ncccc3c2=O)CC1`, the inhibition is 0%.
As to `O=C(O)CCNC(=O)c1ccccc1`, the inhibition was 3%.
As to `CC(=O)OCC[N+](C)(C)C`, the inhibition is 0%.
Under `C/C=C/Cn1c(SCCCc2ccccc2)nc2c1c(=O)[nH]c(=O)n2C` stands 0%.
Under `CCOC(=O)Nc1cc(OC)c(OC)cc1Cc1nccc2cc(OC)c(OC)cc12` stands 0%.

Values taken from PubChem BioAssay.
